Measured values: the supplement of paper PMC11732987, “Enantioselective OTUD7B fragment discovery through chemoproteomics screening and high-throughput optimisation” (Communications Chemistry, 2025)

Assays:
Assay in all cases: log2 ratio of Biotin-Ahx-Ub-VS probe labelling (fragment/DMSO); higher = less target engagement (more negative = stronger competition), active = hit call of the paper (q ≤ 0.05, log2 ratio ≤ -1)
Settings in all cases: compound concentration: 200 uM; treatment time: 3 h
[1] = target: USP9X (UniProt Q93008)
Method in brief: (§1)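 In triplicate, 495 µg of HEK293T lysate per sample was incubated with fragment at 200 µM or vehicle for 3 h. Biotin-Ahx-Ub-VS was then added to 0.5 µM final for 1 h, and labelled DUBs were captured with NeutrAvidin, digested with LysC and trypsin, and measured by diaPASEF LC-MS/MS. Data are average log2 fragment/vehicle ratios by unpaired t-test from global-median-normalised Spectronaut label-free quantities, restricted to proteins with ≥2 unique peptides.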

[2] = target: UniProt O00487
UniProt O00487, sequence (O00487 whole entry): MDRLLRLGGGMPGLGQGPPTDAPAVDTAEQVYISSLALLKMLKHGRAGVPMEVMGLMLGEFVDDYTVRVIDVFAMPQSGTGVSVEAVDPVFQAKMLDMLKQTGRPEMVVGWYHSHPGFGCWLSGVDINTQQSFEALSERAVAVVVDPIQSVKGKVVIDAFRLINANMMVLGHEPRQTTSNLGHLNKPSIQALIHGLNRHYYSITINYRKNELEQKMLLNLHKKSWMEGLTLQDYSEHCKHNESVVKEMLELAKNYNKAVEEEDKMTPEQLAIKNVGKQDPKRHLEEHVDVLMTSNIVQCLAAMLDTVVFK
Method in brief: as §1

[3] = target: UniProt O00507
UniProt O00507, sequence (O00507 whole entry): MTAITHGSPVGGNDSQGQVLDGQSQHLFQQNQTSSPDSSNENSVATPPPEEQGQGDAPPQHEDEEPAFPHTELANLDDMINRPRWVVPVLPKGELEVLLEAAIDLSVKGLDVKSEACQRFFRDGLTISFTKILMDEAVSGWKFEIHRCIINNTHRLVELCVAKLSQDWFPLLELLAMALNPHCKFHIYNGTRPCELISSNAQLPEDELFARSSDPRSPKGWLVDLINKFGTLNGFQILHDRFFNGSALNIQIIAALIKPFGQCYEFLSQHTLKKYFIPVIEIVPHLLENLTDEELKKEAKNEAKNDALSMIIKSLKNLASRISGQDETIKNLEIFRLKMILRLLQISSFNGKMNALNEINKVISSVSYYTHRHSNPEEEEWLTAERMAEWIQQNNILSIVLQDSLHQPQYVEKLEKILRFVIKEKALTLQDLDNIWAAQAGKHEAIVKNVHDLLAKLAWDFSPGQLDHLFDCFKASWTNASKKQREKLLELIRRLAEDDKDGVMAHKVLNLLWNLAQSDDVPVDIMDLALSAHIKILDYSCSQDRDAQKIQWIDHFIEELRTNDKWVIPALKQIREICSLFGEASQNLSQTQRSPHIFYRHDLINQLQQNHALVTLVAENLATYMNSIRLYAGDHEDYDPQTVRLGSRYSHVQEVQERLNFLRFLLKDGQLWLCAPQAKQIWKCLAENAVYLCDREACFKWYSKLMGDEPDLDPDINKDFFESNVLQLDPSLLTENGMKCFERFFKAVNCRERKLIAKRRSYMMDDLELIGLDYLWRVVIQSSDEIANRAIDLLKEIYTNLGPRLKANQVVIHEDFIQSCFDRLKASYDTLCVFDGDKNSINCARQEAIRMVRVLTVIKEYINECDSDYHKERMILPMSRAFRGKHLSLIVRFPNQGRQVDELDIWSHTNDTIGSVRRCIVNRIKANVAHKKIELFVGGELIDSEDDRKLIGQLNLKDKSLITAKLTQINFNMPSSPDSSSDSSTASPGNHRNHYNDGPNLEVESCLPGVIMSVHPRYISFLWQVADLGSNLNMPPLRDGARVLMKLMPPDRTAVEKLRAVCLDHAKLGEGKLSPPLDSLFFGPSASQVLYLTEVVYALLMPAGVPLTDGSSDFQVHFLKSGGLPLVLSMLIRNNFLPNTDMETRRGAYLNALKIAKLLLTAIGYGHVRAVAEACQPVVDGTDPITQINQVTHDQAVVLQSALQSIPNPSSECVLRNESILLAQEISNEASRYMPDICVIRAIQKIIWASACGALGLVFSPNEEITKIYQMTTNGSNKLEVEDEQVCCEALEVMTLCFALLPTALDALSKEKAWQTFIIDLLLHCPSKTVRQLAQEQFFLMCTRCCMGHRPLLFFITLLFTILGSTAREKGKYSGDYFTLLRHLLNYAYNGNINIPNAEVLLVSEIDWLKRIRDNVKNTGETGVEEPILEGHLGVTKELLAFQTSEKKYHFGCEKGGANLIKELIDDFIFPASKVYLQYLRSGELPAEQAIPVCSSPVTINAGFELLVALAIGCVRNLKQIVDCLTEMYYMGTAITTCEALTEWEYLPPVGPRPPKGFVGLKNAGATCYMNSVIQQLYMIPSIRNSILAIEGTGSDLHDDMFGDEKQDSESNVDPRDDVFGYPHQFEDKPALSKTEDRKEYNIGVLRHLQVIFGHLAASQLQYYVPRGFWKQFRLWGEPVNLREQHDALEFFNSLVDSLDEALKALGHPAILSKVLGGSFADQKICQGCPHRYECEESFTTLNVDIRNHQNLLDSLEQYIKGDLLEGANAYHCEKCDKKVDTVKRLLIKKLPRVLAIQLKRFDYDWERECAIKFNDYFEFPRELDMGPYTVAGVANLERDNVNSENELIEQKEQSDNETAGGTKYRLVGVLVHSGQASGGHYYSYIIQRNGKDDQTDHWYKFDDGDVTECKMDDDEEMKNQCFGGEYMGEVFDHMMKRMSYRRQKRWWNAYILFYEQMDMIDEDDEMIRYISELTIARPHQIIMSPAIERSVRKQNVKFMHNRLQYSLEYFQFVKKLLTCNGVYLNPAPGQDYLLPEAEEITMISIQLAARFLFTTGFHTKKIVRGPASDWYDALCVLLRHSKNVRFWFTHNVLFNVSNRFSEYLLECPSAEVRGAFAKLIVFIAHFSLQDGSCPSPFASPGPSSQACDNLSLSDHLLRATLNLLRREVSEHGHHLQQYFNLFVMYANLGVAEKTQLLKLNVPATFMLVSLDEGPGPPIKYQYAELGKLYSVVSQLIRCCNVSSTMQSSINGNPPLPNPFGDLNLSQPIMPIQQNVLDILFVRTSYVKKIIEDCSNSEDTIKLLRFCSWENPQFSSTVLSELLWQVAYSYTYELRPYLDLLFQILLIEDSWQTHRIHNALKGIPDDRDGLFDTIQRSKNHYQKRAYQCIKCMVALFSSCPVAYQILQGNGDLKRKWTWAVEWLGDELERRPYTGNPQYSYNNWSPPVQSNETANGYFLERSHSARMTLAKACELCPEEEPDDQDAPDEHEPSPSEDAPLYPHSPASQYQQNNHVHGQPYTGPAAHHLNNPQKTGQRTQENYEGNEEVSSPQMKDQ
Method in brief: as §1

[4] = target: UniProt P51784
UniProt P51784, sequence (P51784 whole entry): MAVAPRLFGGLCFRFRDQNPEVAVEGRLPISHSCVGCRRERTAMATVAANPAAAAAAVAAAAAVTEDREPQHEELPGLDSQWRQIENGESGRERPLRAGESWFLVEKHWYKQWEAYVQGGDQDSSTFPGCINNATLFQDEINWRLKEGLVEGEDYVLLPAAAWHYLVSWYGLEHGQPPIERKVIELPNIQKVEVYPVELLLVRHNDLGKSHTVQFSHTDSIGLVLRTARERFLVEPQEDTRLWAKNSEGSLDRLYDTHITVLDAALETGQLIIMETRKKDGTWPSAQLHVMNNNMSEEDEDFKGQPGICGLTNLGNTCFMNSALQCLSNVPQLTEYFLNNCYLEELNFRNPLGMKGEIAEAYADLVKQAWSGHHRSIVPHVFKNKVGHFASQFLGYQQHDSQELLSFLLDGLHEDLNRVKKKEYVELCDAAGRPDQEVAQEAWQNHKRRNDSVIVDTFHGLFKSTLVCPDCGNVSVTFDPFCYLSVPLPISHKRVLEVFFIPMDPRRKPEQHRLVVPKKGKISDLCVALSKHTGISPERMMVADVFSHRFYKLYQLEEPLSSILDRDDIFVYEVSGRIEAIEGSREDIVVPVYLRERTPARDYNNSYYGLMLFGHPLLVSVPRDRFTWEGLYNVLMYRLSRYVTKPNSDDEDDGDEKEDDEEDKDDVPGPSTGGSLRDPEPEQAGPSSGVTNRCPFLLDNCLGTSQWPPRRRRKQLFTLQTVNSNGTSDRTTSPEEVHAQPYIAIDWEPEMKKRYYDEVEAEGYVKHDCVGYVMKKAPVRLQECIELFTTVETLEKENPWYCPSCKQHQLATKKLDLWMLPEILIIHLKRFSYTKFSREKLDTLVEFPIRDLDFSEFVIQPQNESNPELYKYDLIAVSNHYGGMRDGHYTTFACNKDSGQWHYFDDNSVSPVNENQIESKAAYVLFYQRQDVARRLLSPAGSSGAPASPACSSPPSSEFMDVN
Method in brief: as §1

[5] = target: T1, UniProt Q5T2D3
T1 sequence (whole entry): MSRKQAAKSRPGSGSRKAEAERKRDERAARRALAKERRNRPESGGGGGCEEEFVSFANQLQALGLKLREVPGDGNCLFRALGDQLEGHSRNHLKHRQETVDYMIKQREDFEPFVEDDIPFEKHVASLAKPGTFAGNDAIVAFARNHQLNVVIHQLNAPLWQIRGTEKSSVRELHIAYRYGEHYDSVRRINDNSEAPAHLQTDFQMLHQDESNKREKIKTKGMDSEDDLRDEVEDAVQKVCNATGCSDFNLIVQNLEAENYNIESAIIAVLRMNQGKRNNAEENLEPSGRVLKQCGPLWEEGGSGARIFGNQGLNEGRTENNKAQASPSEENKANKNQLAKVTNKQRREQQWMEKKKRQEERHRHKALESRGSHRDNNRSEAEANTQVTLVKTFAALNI
Method in brief: as §1

[6] = target: T2, UniProt Q8TE49
T2 sequence (whole entry): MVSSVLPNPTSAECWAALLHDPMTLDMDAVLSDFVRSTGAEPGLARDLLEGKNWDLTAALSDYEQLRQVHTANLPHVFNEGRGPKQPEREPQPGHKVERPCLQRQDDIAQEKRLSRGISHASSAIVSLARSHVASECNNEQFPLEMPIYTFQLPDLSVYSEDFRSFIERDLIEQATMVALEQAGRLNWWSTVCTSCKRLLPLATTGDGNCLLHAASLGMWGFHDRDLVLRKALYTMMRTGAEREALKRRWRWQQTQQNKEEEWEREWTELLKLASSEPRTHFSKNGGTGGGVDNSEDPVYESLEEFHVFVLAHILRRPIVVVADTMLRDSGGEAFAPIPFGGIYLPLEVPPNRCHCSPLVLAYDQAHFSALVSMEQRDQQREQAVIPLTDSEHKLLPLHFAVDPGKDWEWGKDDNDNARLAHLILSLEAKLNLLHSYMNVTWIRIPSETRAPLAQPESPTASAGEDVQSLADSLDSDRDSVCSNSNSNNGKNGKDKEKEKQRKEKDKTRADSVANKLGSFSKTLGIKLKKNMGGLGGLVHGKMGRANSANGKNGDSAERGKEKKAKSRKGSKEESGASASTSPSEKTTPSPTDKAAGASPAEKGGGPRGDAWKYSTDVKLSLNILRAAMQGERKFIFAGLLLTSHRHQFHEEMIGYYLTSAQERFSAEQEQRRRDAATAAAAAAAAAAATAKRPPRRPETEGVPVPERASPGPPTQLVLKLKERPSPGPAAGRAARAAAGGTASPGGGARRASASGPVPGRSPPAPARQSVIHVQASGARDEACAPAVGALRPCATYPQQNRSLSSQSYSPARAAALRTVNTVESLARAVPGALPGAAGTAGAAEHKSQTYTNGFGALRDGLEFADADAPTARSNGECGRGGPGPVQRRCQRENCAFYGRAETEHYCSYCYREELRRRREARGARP
Method in brief: as §1

[7] = target: T3, UniProt Q9P2H5
T3 sequence (whole entry): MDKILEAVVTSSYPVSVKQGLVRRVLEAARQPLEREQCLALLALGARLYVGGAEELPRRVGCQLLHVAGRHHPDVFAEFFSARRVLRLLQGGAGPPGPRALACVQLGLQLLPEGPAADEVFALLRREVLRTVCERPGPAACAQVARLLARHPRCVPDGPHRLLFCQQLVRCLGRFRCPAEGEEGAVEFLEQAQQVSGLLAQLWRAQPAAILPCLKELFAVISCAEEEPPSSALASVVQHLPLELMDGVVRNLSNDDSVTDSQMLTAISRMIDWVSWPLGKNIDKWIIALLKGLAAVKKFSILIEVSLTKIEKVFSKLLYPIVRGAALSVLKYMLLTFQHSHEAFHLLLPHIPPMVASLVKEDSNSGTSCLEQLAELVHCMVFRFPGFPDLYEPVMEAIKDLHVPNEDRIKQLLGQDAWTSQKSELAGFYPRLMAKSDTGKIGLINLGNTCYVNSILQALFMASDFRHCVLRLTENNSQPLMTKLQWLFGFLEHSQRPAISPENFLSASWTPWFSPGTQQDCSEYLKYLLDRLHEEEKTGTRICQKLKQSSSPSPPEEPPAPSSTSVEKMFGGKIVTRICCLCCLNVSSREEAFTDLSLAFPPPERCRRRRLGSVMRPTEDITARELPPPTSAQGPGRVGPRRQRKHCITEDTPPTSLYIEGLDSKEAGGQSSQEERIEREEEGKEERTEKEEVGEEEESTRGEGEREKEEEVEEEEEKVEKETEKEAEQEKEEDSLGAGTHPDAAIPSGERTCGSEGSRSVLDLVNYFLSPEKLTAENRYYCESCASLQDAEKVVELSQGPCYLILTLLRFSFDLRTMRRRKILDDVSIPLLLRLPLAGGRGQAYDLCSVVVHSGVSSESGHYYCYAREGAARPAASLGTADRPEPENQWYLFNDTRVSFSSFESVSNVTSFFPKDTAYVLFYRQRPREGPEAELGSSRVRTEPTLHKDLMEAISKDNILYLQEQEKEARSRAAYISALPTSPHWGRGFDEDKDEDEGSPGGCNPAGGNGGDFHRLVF
Method in brief: as §1

[8] = target: T4, UniProt Q9UGI0
T4 sequence (whole entry): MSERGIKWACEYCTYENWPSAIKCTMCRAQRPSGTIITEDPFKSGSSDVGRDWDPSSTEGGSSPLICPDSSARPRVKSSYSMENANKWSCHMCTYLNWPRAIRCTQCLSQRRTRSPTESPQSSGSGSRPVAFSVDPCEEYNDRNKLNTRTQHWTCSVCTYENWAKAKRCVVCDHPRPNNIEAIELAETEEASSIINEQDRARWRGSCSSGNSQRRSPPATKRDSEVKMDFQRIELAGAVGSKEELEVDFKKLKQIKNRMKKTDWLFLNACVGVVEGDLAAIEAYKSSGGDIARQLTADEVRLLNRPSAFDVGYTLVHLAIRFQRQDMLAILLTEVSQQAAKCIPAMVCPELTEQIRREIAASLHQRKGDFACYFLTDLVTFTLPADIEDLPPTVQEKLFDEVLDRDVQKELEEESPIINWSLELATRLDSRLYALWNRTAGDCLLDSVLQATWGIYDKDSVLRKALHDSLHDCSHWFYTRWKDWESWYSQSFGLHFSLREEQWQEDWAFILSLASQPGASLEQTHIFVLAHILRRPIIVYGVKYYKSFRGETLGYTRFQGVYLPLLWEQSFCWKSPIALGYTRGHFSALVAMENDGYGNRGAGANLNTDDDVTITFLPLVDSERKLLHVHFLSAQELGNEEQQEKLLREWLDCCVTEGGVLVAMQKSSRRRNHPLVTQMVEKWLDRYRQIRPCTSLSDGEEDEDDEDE
Method in brief: as §1

[9] = target: T5, YOD1 (UniProt Q5VVQ6)
T5 sequence (whole entry): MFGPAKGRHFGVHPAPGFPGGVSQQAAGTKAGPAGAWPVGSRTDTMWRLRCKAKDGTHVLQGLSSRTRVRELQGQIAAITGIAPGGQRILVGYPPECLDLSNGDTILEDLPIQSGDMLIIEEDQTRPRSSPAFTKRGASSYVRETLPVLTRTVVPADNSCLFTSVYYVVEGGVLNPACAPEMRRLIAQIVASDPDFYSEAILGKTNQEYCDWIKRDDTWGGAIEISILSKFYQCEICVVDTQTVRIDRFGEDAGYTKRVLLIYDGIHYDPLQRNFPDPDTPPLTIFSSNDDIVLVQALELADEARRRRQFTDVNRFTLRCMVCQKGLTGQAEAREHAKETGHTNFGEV
Method in brief: as §1

Measured: log2 ratio of Biotin-Ahx-Ub-VS probe labelling

Cc1ccc(C)c(NC(=O)CCl)c1
inactive: [1] -0.374 | [2] -0.102 | [3] -0.612 | [4] -0.335 | [5] -0.41 | [6] -0.57 | [7] -0.295 | [8] -0.449 | [9] -0.599
